# ROS inducer: inducers of reactive oxygen species in cancer cells | ROS induction (% of piperlongumine), % at 10 µM | U2OS ROS induction, H2DCF-DA fluorescence | actives 2% (n = 46,000); in the data active = ROS induction above about 79%, passing the limit was not always enough;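 also: 0% = DMSO vehicle median and 100% = reference compound median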
# YB-1 expression: YB-1 expression inhibition; actives 0.37% (n = 30,000); U2OS, qRT-PCR YB-1 vs CDIP delta delta Cp, 16 h; stronger effect = higher value; zero = DMSO, each unit about twofold; AID 434959; delta delta Cp (YB-1 minus CDIP) (test concentration not listed);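 active = delta delta Cp rounded down to an integer at or above 3, about 3 SD of DMSO wells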;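 also: higher means less YB-1 transcript or more CDIP transcript relative to DMSO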
# Numbers without * were called inactive; · = no result shown. Only some compounds are listed: those with a hit (about 2.3% of all), similar ones and a draw of the others.
SMILES,ROS inducer,YB-1 expression
C[C@H]1CN([C@@H](C)CO)C(=O)c2cccc(NC(=O)Nc3ccc4c(c3)OCO4)c2O[C@@H]1CN(C)Cc1ccc(-c2ccccc2)cc1,15.7,-0.303
C[C@H](CO)N1C[C@H](C)[C@H](CN(C)S(=O)(=O)c2cccs2)Oc2ncc(C#Cc3ccccc3)cc2C1=O,40.4,0.0286
CC1=NN(C(=O)CCc2ccccc2)C(O)(c2ccccc2)C1 (configuration not stated),-1.5,·
c1ccc2c(c1)[nH]c1nc(SCCN3CCOCC3)nnc12,8.7,·
C[C@H]1CN([C@@H](C)CO)C(=O)c2cccc(NC(=O)Nc3ccc4c(c3)OCO4)c2O[C@H]1CN(C)Cc1ccc(-c2ccccc2)cc1,102.0*,0.584
Cc1ccc(C2C(C(=O)c3ccc(Br)cc3)C(=O)C(=O)N2CCCN(C)C)cc1 (configuration not stated),-11.0,·
CCOC(=O)c1c(NC(=O)Nc2ccc(Cl)c(Cl)c2)sc(C)c1C,-12.2,·
C[N+]1(C)C2CC[C@H]1CC(OC(=O)C(O)c1ccccc1)C2 (some centres not stated),-8.7,0.48
C=CCNC(=O)[C@@H]1[C@H]2C(=O)O[C@H](c3ccccc3)[C@H](c3ccccc3)N2[C@H](c2ccccc2OCCO)[C@@]12C(=O)Nc1ccc(C#CCCO)cc12,135.0*,-0.0856
Cn1c(Sc2cnn(-c3ccccc3)c(=O)c2Br)nnc1-c1ccccc1,68.8,·
C[C@H](CO)N1C[C@H](C)[C@H](CN(C)C(=O)Nc2cccc3ccccc23)Oc2ncc(-c3ccc(F)cc3)cc2C1=O,2.9,0.34
C=CCNC(=O)[C@@H]1[C@H]2C(=O)O[C@H](c3ccccc3)[C@H](c3ccccc3)N2[C@H](c2ccccc2OCCO)[C@@]12C(=O)N(C(=O)OCCOC)c1ccc(C#CCCO)cc12,37.0,-0.206
COc1ccc(-n2c(SCC(N)=O)nnc2-c2cccnc2)cc1,10.2,·
CCCCc1c(-c2ccc(O)cc2)[nH]c2nccnc12,3.5,3.35*
C[C@@H]1CN([C@H](C)CO)C(=O)Cc2cc(NC(=O)C3CC3)ccc2O[C@@H]1CN(C)Cc1ccc(Cl)c(Cl)c1,163.8*,-0.231
C=C(C)C(=O)O[C@H]1[C@H]2C(=C)C(=O)O[C@@H]2C[C@@H](C)/C=C/C(=O)[C@](C)(O)[C@@H]1OC(=O)C(=C)C,55.9,0.477
COc1ccc(C2SCC(C(=O)NC(C)C)N2C(=O)Nc2ccc(C)c(C)c2)cc1 (configuration not stated),-4.9,·
C[N+]1(C)CCCC(OC(=O)C(O)(c2ccccc2)c2ccccc2)C1 (configuration not stated),-10.9,8.86*
Cc1noc(C)c1S(=O)(=O)Nc1ccc2c(c1)CC(=O)N([C@H](C)CO)C[C@@H](C)[C@H](CN(C)CC1CCCCC1)O2,108.9*,0.405
COc1ccc(NC(=O)c2ccn[nH]2)cc1,-6.8,·
CCCc1nc(NCc2ccccc2)c(C#N)c2c1CCCC2,-4.8,·
Cc1cc(C)c2c(=O)[nH]c(SCC(=O)c3cccs3)nc2n1,20.7,·
CN(C)S(=O)(=O)c1ccc(C(=O)NCCC23CC4CC(CC(C4)C2)C3)cc1,2.2,·
O=C(Nc1ccc2nc3n(c(=O)c2c1)CCCC3)c1ccccn1,-6.5,·
Oc1ccccc1-c1nnc(SCc2ccccc2)n1-c1ccccc1,-11.4,·
SMILES,ROS inducer,YB-1 expression
COc1ccc(S(=O)(=O)Nc2cccc3c2O[C@H](CN(C)Cc2ccc(Oc4ccccc4)cc2)[C@@H](C)CN([C@H](C)CO)C3=O)cc1,96.5*,-0.237
Cc1ccc2c(c1)c1nnc(SCCN3CCOCC3)nc1n2Cc1ccccc1,113.3*,·
Cc1cc(C)n2nc(SCC(=O)NC(C)CCc3ccccc3)nc2n1 (configuration not stated),-4.3,·
Cc1cccc(NC(=O)CSC2=C(C#N)C(c3ccco3)C3=C(CCCC3=O)N2)c1 (configuration not stated),0.9,·
Cc1ccc2ncc(-c3ccc4cc(C)ccc4n3)cc2c1,3.3,·
O=C(Cn1nc(-c2ccccc2)ccc1=O)NCc1cccs1,-9.8,·
C[C@@H]1CCCCO[C@@H](CN(C)Cc2ccc(Cl)c(Cl)c2)[C@@H](C)CN([C@H](C)CO)C(=O)c2cc(NC(=O)Cc3ccccc3)ccc2O1,131.2*,0.361
O=C(CCc1ccccc1)Nc1ccc(C(=O)OC2CCCCC2)cc1,-6.0,·
C[C@H]1CN([C@@H](C)CO)C(=O)c2cc(NS(=O)(=O)c3ccccc3)ccc2O[C@H]1CN(C)Cc1ccc(C(F)(F)F)cc1,4.8,-0.0606
C[C@@H]1CN([C@H](C)CO)C(=O)c2cc(NC(=O)CCN3CCOCC3)ccc2O[C@H]1CN(C)S(=O)(=O)c1ccccc1,-9.4,19.7*
C[C@H](CO)N1C[C@H](C)[C@H](CN(C)Cc2cccc(C(F)(F)F)c2)Oc2ncc(-c3cc4ccccc4o3)cc2C1=O,248.5*,0.215
N#Cc1c(N2CCN(C(=S)NCc3ccccc3)CC2)nc(-c2ccccc2)c2c1CCCC2,139.9*,·
COc1ccc(CN(C)C[C@H]2Oc3ccc(NS(=O)(=O)c4ccc(Cl)cc4)cc3C(=O)N([C@@H](C)CO)C[C@@H]2C)cc1,35.0,0.246

# From PubChem BioAssay
